# Shown is part of a subset that was picked to be rich in the strongest signals.
# How the values were obtained:
# Assay in all cases: glycan array binding signal (z-score within array); higher = stronger binding
# Conditions in all cases: glycan notation: IUPAC condensed, linker removed
# GalNAc(a1-3)Gal = biological target: GalNAc(a1-3)Gal
# Outline: (§1)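 Glycan array data were curated from 3228 arrays in the Consortium for Functional Glycomics database and kept only where the protein sequence was available. Glycan names were converted to IUPAC-condensed notation, and columns mapping to the same glycan were averaged. The binding signal is a within-array Z-score, averaged across arrays of the same protein sequence at different concentrations or buffers and across linkers. Negative Z-scores can be read as non-binding.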
# GalNAc(a1-3)GalNAc = biological target: GalNAc(a1-3)GalNAc
# Outline: as §1
# [1] = biological target: GalNAc(a1-3)GalNAc(a1-3)Gal(a1-4)Gal(b1-4)GlcNAc
# Outline: as §1
# [2] = biological target: GalNAc(a1-3)GalNAc(b1-3)Gal(a1-4)Gal(b1-4)GlcNAc
# Outline: as §1
# Glc(b1-4)Glc = biological target: Glc(b1-4)Glc
# Outline: as §1
# Glc(b1-6)Glc = biological target: Glc(b1-6)Glc
# Outline: as §1
# GlcA(b1-3)Gal = biological target: GlcA(b1-3)Gal
# Outline: as §1
# [3] = biological target: GlcA3S(b1-3)Gal(b1-4)GlcNAc(b1-3)Gal(b1-4)Glc
# Outline: as §1
# [4] = biological target: GlcNAc(a1-3)Gal(b1-4)GlcNAc
# Outline: as §1
# [5] = biological target: GlcNAc(a1-4)Gal(b1-4)GalNAc
# Outline: as §1
# [6] = biological target: GlcNAc(a1-4)Gal(b1-4)GlcNAc(b1-3)Gal(b1-4)GlcNAc
# Outline: as §1
# [7] = biological target: GlcNAc(a1-4)Gal(b1-4)GlcNAc(b1-3)Gal(b1-4)GlcNAc(b1-3)Gal(b1-4)GlcNAc
# Outline: as §1
# [8] = biological target: GlcNAc(b1-2)[GlcNAc(b1-4)]Man(a1-3)[GlcNAc(b1-4)][GlcNAc(b1-2)[GlcNAc(b1-6)]Man(a1-6)]Man(b1-4)GlcNAc(b1-4)[Fuc(a1-6)]GlcNAc
# Outline: as §1
# [9] = biological target: GlcNAc(b1-2)[GlcNAc(b1-6)]Man(a1-6)[GlcNAc(b1-2)Man(a1-3)][GlcNAc(b1-4)]Man(b1-4)GlcNAc(b1-4)GlcNAc
# Outline: as §1
# [10] = biological target: GlcNAc(b1-3)Gal(b1-4)GlcNAc(b1-3)Gal(b1-4)GlcNAc(b1-2)Man(a1-3)[GlcNAc(b1-3)Gal(b1-4)GlcNAc(b1-3)Gal(b1-4)GlcNAc(b1-2)Man(a1-6)]Man(b1-4)GlcNAc(b1-4)[Fuc(a1-6)]GlcNAc
# Outline: as §1
# [11] = biological target: GlcNAc(b1-3)Gal(b1-4)GlcNAc(b1-3)Gal(b1-4)GlcNAc(b1-3)Gal(b1-4)GlcNAc(b1-2)Man(a1-3)[GlcNAc(b1-3)Gal(b1-4)GlcNAc(b1-3)Gal(b1-4)GlcNAc(b1-3)Gal(b1-4)GlcNAc(b1-2)Man(a1-6)]Man(b1-4)GlcNAc(b1-4)GlcNAc
# Outline: as §1
# [12] = biological target: GlcNAc(b1-3)Gal(b1-4)GlcNAc(b1-3)Gal(b1-4)GlcNAc(b1-3)Gal(b1-4)GlcNAc(b1-2)Man(a1-3)[GlcNAc(b1-3)Gal(b1-4)GlcNAc(b1-3)Gal(b1-4)GlcNAc(b1-3)Gal(b1-4)GlcNAc(b1-2)Man(a1-6)]Man(b1-4)GlcNAc(b1-4)[Fuc(a1-6)]GlcNAc
# Outline: as §1
# Kdn(a2-3)Gal(b1-4)GlcNAc = biological target: Kdn(a2-3)Gal(b1-4)GlcNAc
# Outline: as §1
# [13] = biological target: Neu5Ac(a2-3)Gal(b1-3)GalNAc(b1-3)Gal(a1-4)Gal(b1-4)Glc
# Outline: as §1
# [14] = biological target: Neu5Ac(a2-3)Gal(b1-3)GalNAc(b1-4)[Neu5Ac(a2-8)Neu5Ac(a2-3)]Gal(b1-4)Glc
# Outline: as §1
# [15] = biological target: Neu5Ac(a2-3)Gal(b1-3)[Fuc(a1-4)]GlcNAc(b1-3)Gal(b1-4)[Fuc(a1-3)]GlcNAc
# Outline: as §1
# [16] = biological target: Neu5Ac(a2-3)Gal(b1-4)GlcNAc(b1-3)Gal(b1-4)GlcNAc
# Outline: as §1
# [17] = biological target: Neu5Ac(a2-3)Gal(b1-4)GlcNAc(b1-3)Gal(b1-4)GlcNAc(b1-3)Gal(b1-4)GlcNAc
# Outline: as §1
# [18] = biological target: Neu5Ac(a2-3)Gal6S(b1-4)GlcNAc
# Outline: as §1
# [19] = biological target: Neu5Ac(a2-6)Gal(b1-4)GlcNAc(b1-2)Man(a1-3)[Gal(b1-4)GlcNAc(b1-2)Man(a1-6)]Man(b1-4)GlcNAc(b1-4)GlcNAc
# Outline: as §1
# [20] = biological target: Neu5Ac(a2-6)Gal(b1-4)GlcNAc(b1-3)Gal(b1-4)GlcNAc(b1-3)Gal(b1-4)GlcNAc(b1-2)Man(a1-3)[Neu5Ac(a2-6)Gal(b1-4)GlcNAc(b1-3)Gal(b1-4)GlcNAc(b1-3)Gal(b1-4)GlcNAc(b1-2)Man(a1-6)]GalNAc
# Outline: as §1
# [21] = biological target: Neu5Ac(a2-6)Gal(b1-4)GlcNAc(b1-3)Gal(b1-4)[Fuc(a1-3)]GlcNAc(b1-3)Gal(b1-4)[Fuc(a1-3)]GlcNAc
# Outline: as §1
# Neu5Ac(b2-6)GalNAc = biological target: Neu5Ac(b2-6)GalNAc
# Outline: as §1
# [22] = biological target: Neu5Ac9Ac(a2-6)Gal(b1-4)GlcNAc
# Outline: as §1
binder,measurement,setting,value
"HPA (Helix pomatia), Q575S3 (protein) MWAHLTGLLLICALSLSAAQRAQTGEIDCGSDSSWPKDPSDNPNRDNTREIVKHVTFSPQFCREPKVILSVTTLDAEHTKNLRYEARLKSVSPSGLSASCYSWHDGTIYRMKLSWLAVED",glycan array binding signal (z-score),GalNAc(a1-3)Gal,4.18
same,glycan array binding signal (z-score),GalNAc(a1-3)GalNAc,4.53
same,glycan array binding signal (z-score),[1],5.04
same,glycan array binding signal (z-score),[2],5.7
same,glycan array binding signal (z-score),Glc(b1-4)Glc,-0.26
same,glycan array binding signal (z-score),Glc(b1-6)Glc,-0.266
same,glycan array binding signal (z-score),GlcA(b1-3)Gal,-0.262
same,glycan array binding signal (z-score),[3],-0.256
same,glycan array binding signal (z-score),[4],4.69
same,glycan array binding signal (z-score),[5],1.46
same,glycan array binding signal (z-score),[6],4.37
same,glycan array binding signal (z-score),[7],4.21
same,glycan array binding signal (z-score),[8],0.175
same,glycan array binding signal (z-score),[9],-0.24
same,glycan array binding signal (z-score),[10],-0.243
same,glycan array binding signal (z-score),[11],-0.257
same,glycan array binding signal (z-score),[12],-0.241
same,glycan array binding signal (z-score),Kdn(a2-3)Gal(b1-4)GlcNAc,-0.262
same,glycan array binding signal (z-score),[13],-0.243
same,glycan array binding signal (z-score),[14],-0.245
same,glycan array binding signal (z-score),[15],-0.209
same,glycan array binding signal (z-score),[16],-0.267
same,glycan array binding signal (z-score),[17],-0.265
same,glycan array binding signal (z-score),[18],-0.273
same,glycan array binding signal (z-score),[19],-0.261
same,glycan array binding signal (z-score),[20],-0.164
same,glycan array binding signal (z-score),[21],-0.253
same,glycan array binding signal (z-score),Neu5Ac(b2-6)GalNAc,-0.269
same,glycan array binding signal (z-score),[22],-0.274
